Screening data deposited in PubChem BioAssay by Broad Institute.
This is one part of a sample in which hits are shown more often than they occur.
Tg IFNy HTS = T. gondii growth inhibition under IFN-gamma; Toxoplasma gondii growth in IFN-gamma-treated host cells; stronger effect = lower value; activity change, negative = inhibition, % (no concentration beside the values); actives 3.8% (n = 69,000); in the data active = activity change below about -70%, passing the limit was not always enough;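 also: host cells are HeLa cells infected with Toxoplasma gondii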
Of the large screens only hits and unclear results are named; the others gave an inactive call; ! = a repeat was not active.

O=C1c2ccccc2OCC12CCN(Cc1ccccc1)C2 (stereo not given)	none
O=C(CN1CCN(S(=O)(=O)N2CCCC2)CC1)NCC1COc2ccccc2O1 (stereo not given)	none
COc1cc(NC(=O)N2CCc3nc(-c4ccc(C)cc4)sc3C2)cc(OC)c1	none
CCn1ncnc1CN1CCC2(CCCN(C(=O)COc3ccccc3)C2)C1 (stereo not given)	none
CCOc1ccccc1-c1nc(Cn2nnc(C(=O)Nc3cc(C)ccc3C)c2C)c(C)o1	none
CC(C)NC(=O)N1CCC2(CC1)OCCN(CCO)c1ccccc12	none
CCC(=O)N1CC2(CN(C(C)=O)C2)c2c([nH]c3cc(OC)ccc23)[C@H]1CO	none
CC(=O)OCC(=O)[C@H]1CC[C@H]2[C@@H]3CCC4=CC(=O)CC[C@]4(C)[C@H]3CC[C@]12C	Tg IFNy HTS -81.9!
CO[C@@H]1CN(C)C(=O)c2cc(NS(C)(=O)=O)ccc2OC[C@H](C)N(C(=O)C2CCOCC2)C[C@@H]1C	none
O=C(Nc1ccc(-c2nc(-c3ccccc3)co2)cc1)Nc1cccc(C(F)(F)F)c1	none
Cc1nn(Cc2nc(-c3ccc(NC(=O)c4ccc(N(C)C)cc4)cc3)oc2C)c(C)c1C	none
Cc1ccc(CC(=O)Nc2ccc(-c3nc(Cn4cccn4)c(C)o3)cc2)cc1	none
OCCN1CCN(CCCN2c3ccccc3C=Cc3ccccc32)CC1	none
Cc1cccc(C(=O)NCCc2csc(-c3cccc(F)c3)n2)c1	Tg IFNy HTS -75
Cc1ccnc(NC(=O)CN2C(=O)CCc3cc(S(=O)(=O)N4CCC(C)CC4)ccc32)c1	none
CCN(CC)CCn1c(=O)c(Cc2ccc(OC)cc2)nc2ccccc21	none
CN(C)C(=O)N1CCO[C@@H]2[C@H]1CC[C@H]2OCC1CCOCC1	Tg IFNy HTS -72
CSc1cccc(-n2nnc(C(=O)NCc3cccs3)c2N)c1	none
C[C@@H]1CN([C@@H](C)CO)C(=O)Cc2cc(NS(=O)(=O)c3ccc(Cl)cc3)ccc2O[C@@H]1CN(C)C(=O)Nc1ccc(C(F)(F)F)cc1	Tg IFNy HTS -79
O=C(NCc1ccc(Cl)cc1)c1c(O)c2ccccc2n(-c2ccccc2)c1=O	Tg IFNy HTS -124
Cc1ccc(-c2nnc(-c3nc(NCc4ccco4)c4ccccc4n3)o2)cc1	none
C[C@H]1CC=CC[C@@H](c2ccc(F)cc2)NC(=O)[C@H](Cc2ccccc2)N(C)C(=O)c2ccccc2O1 (mixture of isomers)	none
CN1C(=O)c2cc(NC(=O)c3ccc4c(c3)OCO4)ccc2OC[C@H]2O[C@@H](CC(=O)O)CC[C@@H]21	none
CC1c2snnc2-c2cc(Cl)ccc2S1(=O)=O (stereo not given)	Tg IFNy HTS -103
Cc1ccc(Sc2ccc(C(=O)c3ccccc3)cc2)cc1	Tg IFNy HTS -77.7
Cc1ccc(S(=O)(=O)N2CCC(c3nc(C(=O)N(C)C)c(C)o3)CC2)cc1	none
CCN(CC)C(=O)C1Cn2ccnc2C2(CCN(C(=O)Nc3ccccc3C)CC2)O1 (stereo not given)	none
COc1cccc(CN2CCN(CC(C)C)C(=O)C2C)c1O (stereo not given)	none
CC(C)(C)CC(C)(C)c1ccc(O)c(-n2nc3ccccc3n2)c1	none
C#Cc1cccc(Nc2ncnc3cc(OCCOC)c(OCCO)cc23)c1	none
COc1ccc(C(=O)Nc2ccc(-c3nc(Cn4nc(C)c(C)c4C)c(C)o3)cc2)cc1	Tg IFNy HTS -93
OCCn1cc(-c2ccc3c(c2)CC/C3=N\O)c(-c2ccncc2)n1	Tg IFNy HTS -78!
c1ccc(CCNc2nc(-c3nnc(-c4ccccc4)o3)nc3ccccc23)cc1	none
CN1C(=O)CCc2cc(NS(=O)(=O)c3cccc(Cl)c3)ccc21	none
COc1cccc([C@@H]2CCCN(Cc3cc4n(n3)CCCNC4)C2)c1	none
CCC(=O)N1[C@@H](C#N)[C@H](c2ccccc2-c2ccccc2)[C@@H]1CO	none
Clc1ccc(C(Cn2ccnc2)OCc2csc3c(Cl)cccc23)c(Cl)c1 (stereo not given)	Tg IFNy HTS -79.2
O=C(C1CCOC1)N1C[C@@H]2OCC(=O)N(Cc3cccc(F)c3)[C@H]2C1 (stereo not given in full)	none
OCC1OC(n2cnc3c(NC4CCCC4)nc(Cl)nc32)C(O)C1O (stereo not given)	none
COc1ccccc1CNC(=O)CN1CCCC1c1ccccc1C (stereo not given)	none
C=CCN1C(=O)CCC12CCCN(C(=O)c1cnn(C)c1)CC2 (stereo not given)	none
Cc1nn(CCC#N)c(C)c1Cc1c(Cl)cccc1Cl	Tg IFNy HTS -111
CO[C@@H]1CN(C)C(=O)c2cc(NC(=O)c3nc4ccccc4s3)ccc2OC[C@H](C)NC[C@H]1C	Tg IFNy HTS -91.8
CC(C)(C)OC(=O)N1CCCN(C(=O)Nc2ccc(C(F)(F)F)cc2)CC1	Tg IFNy HTS -86
Oc1ccc(-c2nc(-c3ccc(F)cc3)c(-c3ccncc3)[nH]2)cc1	Tg IFNy HTS -80
CCCC(=O)N1CCc2c([nH]c3ccccc23)C1c1ccc(OC)cc1 (stereo not given)	none
Cc1ccc(Nc2nc(C(=O)Nc3c(C)cc(C)cc3C)nc3ccccc23)cc1	none
COc1ccc(OC)c(-c2cc(C(N)=O)ccc2C)c1	Tg IFNy HTS -76.1
CN(Cc1cccnc1)C(=O)c1coc(COc2cccc3cnccc23)n1	none
Cc1nc(NC(=O)c2cnccn2)ccc1Br	none
Cc1c(S(=O)(=O)N2C[C@H]3C(=O)Nc4ccccc4C(=O)N[C@@]3(C)C2)cnn1C(F)F	none
CC(C)c1ccc(CN2CCC(CNC(=O)C3(N)CCC3)C2)cc1 (stereo not given)	none
COCC(=O)N1CC2(C1)CN(Cc1nccs1)[C@@H](CO)c1c2c2ccc(OC)cc2n1C	none
C=CCN1CCc2c(nnn2CC2CC2)C1COCC1CC1 (stereo not given)	none
COc1ccccc1NC(=O)N1CC(=O)N2[C@H](CO)[C@@H](c3ccc(C#CC(C)C)cc3)[C@@H]2C1	none
CCOC(=O)CSc1nnc(CNc2ccc(F)cc2)n1-c1ccccc1	none
O=C(O)/C=C/c1ccc(O)c(O)c1	none
COCC1(N(C)C(=O)CCNC(=O)c2ccc(F)cc2)CC1	none
COc1ccc(CCN2C(=O)CSC2c2ccc(OC)c(OC)c2)cc1OC (stereo not given)	none
CN1C(=O)c2cc(NC(=O)c3cccc(F)c3)ccc2OC[C@@H]2O[C@H](CC(=O)NCc3ccccc3Cl)CC[C@H]21	none
O=C(NOCCO)c1cc(CN2OCCCC2=O)c(F)c(F)c1Nc1ccc(I)cc1F	none
CN1CCN(CCCN2c3ccccc3Sc3ccc(Cl)cc32)CC1	none
CC(=O)N1CC(=O)N(c2ccccc2)CC12CCN(C(=O)N1CCCC1)C2 (stereo not given)	none
COc1cccc(CNC(=O)CCC2Nc3c4ccccc4nc(=S)n3C2=O)c1 (stereo not given)	none
Cc1cc(-n2cnnc2C(C)n2cccn2)n(C)n1 (stereo not given)	none
CCN1CCC2(CC1)OC(=O)C(C)=C2C(=O)Nc1c(C)cccc1C	none
Cc1cc(C)n(Cc2nc(-c3ccc(NC(=O)c4ccc(F)cc4)cc3)oc2C)n1	none
Cc1cnccc1N1CCCN(C(=O)c2cnn3ccn(C)c23)CC1	none
Cc1cccc(CN2CCCC3(CCN(c4cncnc4)C3=O)C2)n1 (stereo not given)	none
COc1ccccc1NC(=O)N1C[C@@H]2N[C@H](C1)C2c1ccc(-c2cccc(C#N)c2)cc1 (stereo not given in full)	none
O=C(NCc1cccc(Cl)c1)c1c(O)c2cccnc2n(-c2ccc(F)cc2)c1=O	none
COc1ccc2c3c(n(C)c2c1)[C@H](CO)N(Cc1ccccc1OC)CC31CN(C)C1	none
Cc1occc1C(=O)N1CC[C@H]2[C@@H]1CCC(=O)N2c1cnn(C)c1	none
CCOc1ccc(-c2nc3c(s2)CN(S(=O)(=O)c2ccc(F)cc2F)CC3)cc1	none
Cc1[nH]cnc1-c1nccn1CCc1nc2ccccc2[nH]1	none
COc1ccc(CNC(=O)c2c(O)c3cccnc3[nH]c2=O)cc1OC	none
C[C@@H]1CCCCO[C@H](CN(C)Cc2ccc(Cl)c(Cl)c2)[C@@H](C)CN([C@H](C)CO)C(=O)c2cc(NS(=O)(=O)c3cccs3)ccc2O1	none
